For some assays here: Entries with a potency or affinity are not part of this list.
Key:
Set-up in all cases: scale not given: direction of the effect not stated beside the values
[1] = biological target: Protein translocase subunit SecA (Escherichia coli (strain K12)) (UniProt P10408); experiment: Assay to Identify E. coli SecA ATPase Inhibitors; format: functional; conditions: 30 µM
[2] = biological target: T1, Ubiquitin-activating enzyme e1, putative (Leishmania donovani (strain BPK282A1)) (UniProt E9BSI1); experiment: Leishmania donovani Ubiquitin Activating Enzyme (LdE1); format: functional; conditions: 30 µM
T1 sequence (whole entry): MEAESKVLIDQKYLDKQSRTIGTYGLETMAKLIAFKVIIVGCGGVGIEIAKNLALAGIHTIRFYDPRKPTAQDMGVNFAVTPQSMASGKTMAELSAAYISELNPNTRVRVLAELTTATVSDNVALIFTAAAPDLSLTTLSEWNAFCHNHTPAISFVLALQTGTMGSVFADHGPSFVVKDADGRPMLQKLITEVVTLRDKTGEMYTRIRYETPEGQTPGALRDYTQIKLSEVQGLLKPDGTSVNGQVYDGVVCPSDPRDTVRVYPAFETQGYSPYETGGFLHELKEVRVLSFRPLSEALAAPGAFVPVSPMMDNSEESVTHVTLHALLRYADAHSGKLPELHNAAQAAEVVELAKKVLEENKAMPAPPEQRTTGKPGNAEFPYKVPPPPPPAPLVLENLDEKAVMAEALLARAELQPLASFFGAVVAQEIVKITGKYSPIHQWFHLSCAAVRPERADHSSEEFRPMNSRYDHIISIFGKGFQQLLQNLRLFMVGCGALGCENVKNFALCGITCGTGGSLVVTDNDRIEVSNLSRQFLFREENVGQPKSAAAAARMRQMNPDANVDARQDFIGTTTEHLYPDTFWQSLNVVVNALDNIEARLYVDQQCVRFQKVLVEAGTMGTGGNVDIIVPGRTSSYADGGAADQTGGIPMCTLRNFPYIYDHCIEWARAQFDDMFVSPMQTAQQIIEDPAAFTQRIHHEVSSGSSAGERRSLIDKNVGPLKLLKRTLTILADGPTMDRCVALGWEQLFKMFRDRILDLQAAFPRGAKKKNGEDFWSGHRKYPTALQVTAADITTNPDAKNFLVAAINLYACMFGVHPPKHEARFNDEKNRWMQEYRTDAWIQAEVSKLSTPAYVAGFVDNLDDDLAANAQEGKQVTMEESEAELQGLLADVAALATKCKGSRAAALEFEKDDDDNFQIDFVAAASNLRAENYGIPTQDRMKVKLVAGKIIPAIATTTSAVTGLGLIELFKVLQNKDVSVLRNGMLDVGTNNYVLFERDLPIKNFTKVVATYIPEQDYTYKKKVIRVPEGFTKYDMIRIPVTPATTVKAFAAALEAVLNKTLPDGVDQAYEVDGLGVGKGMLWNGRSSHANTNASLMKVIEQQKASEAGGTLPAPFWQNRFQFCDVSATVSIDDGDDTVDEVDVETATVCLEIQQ

[3] = biological target: AMP-activated protein kinase, AMPK (Homo sapiens) (UniProt P54646+O43741+P54619+Q9UGJ0+Q9Y478+Q13131+Q9UGI9); experiment: AMP-dependent Kinase enzyme assay. An in vitro enzyme assay that detects ADP turnover that is directly proportional to AMPK activity. This uses naive AMPK that is activated during the assay with MK-8722; format: functional; conditions: 30 µM
[4] = biological target: Sialic acid-binding Ig-like lectin 9 (Homo sapiens) (UniProt Q9Y336); experiment: Hs-Siglec9 ALPHAscreen SOP 20170721; conditions: 10 µM
[5] = system: Trypanosoma cruzi; experiment: Trypanosoma cruzi phosphomannomutase and mannose-1-phosphate guanylyltransferase assay; format: functional; conditions: 10 µM
[6] = biological target: T2, Arginase-2, mitochondrial (Homo sapiens) (UniProt P78540); experiment: in vitro enzyme assay to detect the production of urea directly proportional to the activity of Arginase II; format: functional; conditions: 33.3 µM; note: in the data most compounds retested in dose-response had high values
T2 sequence (whole entry): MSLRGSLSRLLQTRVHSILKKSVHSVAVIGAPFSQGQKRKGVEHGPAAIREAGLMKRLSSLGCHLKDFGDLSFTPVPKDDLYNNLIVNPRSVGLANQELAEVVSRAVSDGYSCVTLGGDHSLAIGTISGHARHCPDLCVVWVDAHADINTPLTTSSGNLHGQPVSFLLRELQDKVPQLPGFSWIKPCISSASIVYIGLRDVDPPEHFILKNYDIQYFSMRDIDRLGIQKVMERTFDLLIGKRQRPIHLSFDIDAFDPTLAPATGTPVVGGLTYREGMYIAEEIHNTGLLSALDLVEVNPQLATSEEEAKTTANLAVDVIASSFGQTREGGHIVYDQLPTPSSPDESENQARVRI

[7] = biological target: T3, Proteasome subunit beta (Trypanosoma cruzi) (UniProt O96673); experiment: Trypanosoma cruzi proteasome chymotrypsin-like activity (TcProtChymo) assay.; note: in the data most compounds retested in dose-response had high values; format: functional; conditions: 9.37 µM
T3 sequence (whole entry): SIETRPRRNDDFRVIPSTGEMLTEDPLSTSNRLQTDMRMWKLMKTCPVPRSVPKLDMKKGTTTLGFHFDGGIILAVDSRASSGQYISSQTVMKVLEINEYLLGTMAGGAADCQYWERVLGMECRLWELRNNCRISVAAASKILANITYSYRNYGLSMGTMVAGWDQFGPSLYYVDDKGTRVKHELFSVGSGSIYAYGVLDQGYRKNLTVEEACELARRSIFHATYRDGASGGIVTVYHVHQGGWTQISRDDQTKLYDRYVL

[8] = species on record: Homo sapiens; experiment: To identify inhibition of the IFN signalling (Jak-Stat) pathway via expression of an eGFP reporter gene under the control of an IFN-stimulated response element (ISRE) containing MxA promoter.; format: functional; conditions: 30 µM
[9] = biological target: T4, Tyrosyl-tRNA synthetase, putative (Trypanosoma cruzi (strain CL Brener)) (UniProt Q4DSP6); experiment: Trypanosoma cruzi tyrosyl tRNA synthetase (TcYRS) _High Tyrosine SOP; format: functional; conditions: 30 µM; note: in the data most compounds retested in dose-response had high values
T4 sequence (whole entry): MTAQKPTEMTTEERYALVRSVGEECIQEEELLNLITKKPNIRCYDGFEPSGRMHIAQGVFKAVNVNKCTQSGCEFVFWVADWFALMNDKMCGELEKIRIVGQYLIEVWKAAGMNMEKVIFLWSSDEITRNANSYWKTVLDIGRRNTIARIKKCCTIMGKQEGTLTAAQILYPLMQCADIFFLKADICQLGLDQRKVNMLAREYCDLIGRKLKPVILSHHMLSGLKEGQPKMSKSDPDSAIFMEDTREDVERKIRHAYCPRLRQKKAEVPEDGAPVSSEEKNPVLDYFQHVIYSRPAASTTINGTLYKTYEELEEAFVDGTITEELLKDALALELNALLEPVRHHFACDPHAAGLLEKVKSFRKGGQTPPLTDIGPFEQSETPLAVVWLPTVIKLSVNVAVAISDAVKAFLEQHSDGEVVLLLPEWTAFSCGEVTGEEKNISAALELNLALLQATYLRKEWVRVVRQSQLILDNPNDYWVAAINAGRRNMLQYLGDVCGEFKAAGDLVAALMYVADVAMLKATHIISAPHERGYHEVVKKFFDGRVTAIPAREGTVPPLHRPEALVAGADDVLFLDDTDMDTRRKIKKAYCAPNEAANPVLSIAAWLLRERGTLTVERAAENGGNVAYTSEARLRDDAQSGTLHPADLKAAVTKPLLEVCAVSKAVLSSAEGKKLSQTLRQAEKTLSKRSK

[10] = biological target: T4, Tyrosyl-tRNA synthetase, putative (Trypanosoma cruzi (strain CL Brener)); experiment: Trypanosoma cruzi tyrosyl tRNA synthetase (TcYRS) SOP; format: functional; conditions: 30 µM
[11] = biological target: Chromo domain-containing protein 1 (Saccharomyces cerevisiae (strain ATCC 204508 / S288c) (Baker's yeast)) (UniProt P32657); experiment: ScCHD-1 Enzyme Inhibition Assay; format: functional; conditions: 30 µM; note: in the data most compounds retested in dose-response had high values
Sequence of Chromo domain-containing protein 1 (Saccharomyces cerevisiae (strain ATCC 204508 / S288c) (Baker's yeast)) (P32657 whole entry, the tested form may be a part): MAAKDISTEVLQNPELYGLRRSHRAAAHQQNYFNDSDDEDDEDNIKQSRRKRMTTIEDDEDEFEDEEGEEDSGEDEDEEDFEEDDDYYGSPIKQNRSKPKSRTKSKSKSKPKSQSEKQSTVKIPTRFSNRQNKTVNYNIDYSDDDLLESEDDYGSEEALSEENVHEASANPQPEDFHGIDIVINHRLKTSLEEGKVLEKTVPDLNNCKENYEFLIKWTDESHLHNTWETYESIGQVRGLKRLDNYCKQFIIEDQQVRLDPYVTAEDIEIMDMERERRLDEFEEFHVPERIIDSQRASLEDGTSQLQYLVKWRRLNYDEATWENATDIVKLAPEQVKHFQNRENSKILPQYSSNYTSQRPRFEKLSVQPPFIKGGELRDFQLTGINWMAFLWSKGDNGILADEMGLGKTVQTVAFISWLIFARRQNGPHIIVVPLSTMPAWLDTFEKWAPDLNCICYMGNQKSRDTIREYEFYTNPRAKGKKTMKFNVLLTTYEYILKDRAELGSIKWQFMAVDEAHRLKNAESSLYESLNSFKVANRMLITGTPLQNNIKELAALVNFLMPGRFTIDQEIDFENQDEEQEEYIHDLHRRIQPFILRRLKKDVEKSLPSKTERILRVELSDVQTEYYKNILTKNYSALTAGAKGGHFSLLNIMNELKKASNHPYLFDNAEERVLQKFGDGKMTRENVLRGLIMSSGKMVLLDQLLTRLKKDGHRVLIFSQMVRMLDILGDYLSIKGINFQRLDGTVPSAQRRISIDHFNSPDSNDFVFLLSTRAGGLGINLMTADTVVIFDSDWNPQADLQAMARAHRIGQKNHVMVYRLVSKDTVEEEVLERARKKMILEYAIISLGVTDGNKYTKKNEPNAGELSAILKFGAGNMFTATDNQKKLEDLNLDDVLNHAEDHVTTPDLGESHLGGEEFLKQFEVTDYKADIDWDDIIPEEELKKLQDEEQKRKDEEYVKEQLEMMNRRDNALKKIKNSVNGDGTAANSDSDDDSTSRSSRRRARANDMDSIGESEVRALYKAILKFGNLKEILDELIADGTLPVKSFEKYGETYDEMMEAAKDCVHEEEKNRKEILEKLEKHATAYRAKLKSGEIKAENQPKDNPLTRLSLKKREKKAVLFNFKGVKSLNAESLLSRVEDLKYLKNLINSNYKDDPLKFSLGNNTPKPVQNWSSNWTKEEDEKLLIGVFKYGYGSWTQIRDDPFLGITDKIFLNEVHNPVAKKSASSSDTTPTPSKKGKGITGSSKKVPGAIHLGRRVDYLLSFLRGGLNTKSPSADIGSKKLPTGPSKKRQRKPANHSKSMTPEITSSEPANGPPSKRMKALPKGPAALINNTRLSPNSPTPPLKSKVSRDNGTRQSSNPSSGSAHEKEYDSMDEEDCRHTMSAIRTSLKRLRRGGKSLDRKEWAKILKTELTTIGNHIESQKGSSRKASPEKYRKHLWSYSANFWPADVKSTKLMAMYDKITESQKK

Sequence of Protein translocase subunit SecA (Escherichia coli (strain K12)) (P10408 whole entry): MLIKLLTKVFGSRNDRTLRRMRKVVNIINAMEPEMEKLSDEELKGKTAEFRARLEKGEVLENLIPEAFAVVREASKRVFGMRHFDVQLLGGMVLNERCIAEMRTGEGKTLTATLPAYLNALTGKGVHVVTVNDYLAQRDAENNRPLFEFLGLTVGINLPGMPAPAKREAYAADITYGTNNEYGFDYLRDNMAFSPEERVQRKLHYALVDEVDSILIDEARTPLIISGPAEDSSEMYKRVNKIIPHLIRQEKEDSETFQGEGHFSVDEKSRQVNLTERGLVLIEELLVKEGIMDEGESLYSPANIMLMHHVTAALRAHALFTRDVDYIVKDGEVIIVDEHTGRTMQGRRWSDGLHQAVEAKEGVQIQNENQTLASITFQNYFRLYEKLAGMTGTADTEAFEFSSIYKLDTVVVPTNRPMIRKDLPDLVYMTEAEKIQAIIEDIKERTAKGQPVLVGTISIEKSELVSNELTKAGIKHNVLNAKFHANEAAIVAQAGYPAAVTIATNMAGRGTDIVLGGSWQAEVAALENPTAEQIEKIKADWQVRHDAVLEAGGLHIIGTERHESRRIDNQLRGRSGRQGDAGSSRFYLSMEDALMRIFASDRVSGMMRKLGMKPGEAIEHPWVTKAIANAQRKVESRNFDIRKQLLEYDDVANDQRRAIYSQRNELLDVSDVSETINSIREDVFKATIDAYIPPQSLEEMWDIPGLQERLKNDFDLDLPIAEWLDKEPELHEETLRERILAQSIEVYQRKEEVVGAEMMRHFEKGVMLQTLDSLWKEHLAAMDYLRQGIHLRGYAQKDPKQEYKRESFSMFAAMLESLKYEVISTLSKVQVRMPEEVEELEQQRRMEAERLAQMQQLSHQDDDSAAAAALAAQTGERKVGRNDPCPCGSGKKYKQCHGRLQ
Sequence of Sialic acid-binding Ig-like lectin 9 (Homo sapiens) (Q9Y336 whole entry): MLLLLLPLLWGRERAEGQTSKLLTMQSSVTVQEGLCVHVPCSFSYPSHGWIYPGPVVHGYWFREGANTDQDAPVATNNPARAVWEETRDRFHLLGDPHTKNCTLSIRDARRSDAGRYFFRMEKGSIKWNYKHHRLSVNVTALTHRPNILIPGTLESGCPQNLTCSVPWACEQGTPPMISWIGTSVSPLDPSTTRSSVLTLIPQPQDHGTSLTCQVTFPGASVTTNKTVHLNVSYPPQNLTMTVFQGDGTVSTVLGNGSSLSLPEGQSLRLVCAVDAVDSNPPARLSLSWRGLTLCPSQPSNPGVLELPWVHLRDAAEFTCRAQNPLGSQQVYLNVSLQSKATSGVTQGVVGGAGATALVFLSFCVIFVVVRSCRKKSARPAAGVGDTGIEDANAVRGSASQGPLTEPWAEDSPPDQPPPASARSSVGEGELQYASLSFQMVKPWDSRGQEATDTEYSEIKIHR

SMILES | Percent Effect [1] [%] | Percent Effect [2] [%] | Percent Effect [3] [%] | Percent Effect [4] [%] | Percent Effect [5] [%] | Percent Effect [6] [%] | Percent Effect [7] [%] | Percent Effect [8] [%] | Percent Effect [9] [%] | Percent Effect [10] [%] | Percent Effect [11] [%]
COc1ccccc1OC1(C(=O)O)CCN(c2nccnc2C)CC1 | -2.61 | 5.48 | -1.61 | 9.27 | 1.19 | -5.19 | 9.16 | -8.06 | 5.21 | 23.5 | -6.84
COC(=O)c1cc(OCC2CCC2)cc(C(=O)N[C@@H]2CNCC[C@H]2O)c1 | -7.97 | 0 | -18.2 | 10.2 | -0.392 | -2.73 | 4.44 | 36 | 0 | 0 | -7.21
COC(=O)CCc1c(C)nn(-c2nc(C)cc(=O)[nH]2)c1C | 2.99 | 15.6 | 14.8 | -8.75 | -3.06 | 0.645 | 4.87 | 25.4 | 7.41 | 11.5 | -5.54
Cc1cccc(CN2CCC3(CCCN(C(=O)NC4CC4)C3)C2=O)n1 (stereo not given) | -0.773 | 10.4 | -9.14 | -16.1 | -7.99 | 5.81 | 6.79 | 11.4 | 1.06 | 1.28 | -9.83
CC(NC(=O)Cn1cccn1)c1cccnc1 (stereo not given) | -4.41 | 8 | -4.08 | 11 | 8.67 | 6.25 | 1.92 | 10.3 | 3.83 | 13.6 | -3.89
O=C(c1cccs1)N1CCC2(C1)c1ccccc1S(=O)(=O)N2CC1CC1 (stereo not given) | -4.28 | 2.67 | 12.3 | 1.53 | -0.197 | -8.62 | 2.03 | 17.7 | 5.32 | 6.41 | 1.11
O=C(NC1CCS(=O)(=O)C1)N1CCN(c2cnccn2)CC1 (stereo not given) | -3.53 | 24.3 | -10.3 | 4.95 | 1.58 | -3.14 | 11.1 | 15.6 | 4.95 | 6.1 | -6.05
COc1cccc(CN2CCCCCC2c2cccs2)c1O (stereo not given) | -0.394 | 0 | -1.74 | -0.0415 | -3.65 | 4.52 | 15.8 | 21.7 | -1.06 | 8.97 | -5.25
Oc1ccc(N2CCN(Cc3cc4c(cc3Br)OCCO4)CC2)cc1 | -0.859 | -9.72 | 44.8 | 3.01 | -1.07 | -2.21 | 13.2 | 27.4 | 9.47 | 10.3 | -3.02
Cc1oncc1C(=O)N1CCC2(CCN(Cc3ccccn3)C2=O)C1 (stereo not given) | -5.3 | -2.74 | -0.544 | 4.81 | -2.78 | -3.19 | 8.82 | 15.6 | 2.08 | 1.24 | -0.071

Reference: ChEMBL document CHEMBL3988442, “University of Dundee, Small-Polar-MMV Screening Library” (2021)
